PubChem BioAssay (Tox21)
“And” between values parts separate entries of the source, which are not always exact repeats. Identical values can stand only once. Results filed as inconclusive are left out. Entries that show only a call come without a potency. Where a structure was tested more than once in an assay, its records may differ in their call. The source made the active and inactive calls. Unless noted, calls come from the whole dose curve; as a rule, active = well fitted curve in the direction sought with a large enough effect in the repeat runs; inconclusive = weak or mixed curves; inactive = no such curve, though single readings can be large; an effect the other way counts as inactive or inconclusive.

Tests used:
[1] = qHTS assay to test for compound auto fluorescence at 535 nm (green) in HEK293 cells (AID 720680)
[2] = qHTS assay to test for compound auto fluorescence at 460 nm (blue) in HEK293 cell free culture (AID 720681)
Procedure, shortened: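 Blue fluorescence (Ex 405/Em 460 nm, triamterene-equivalent) was read immediately after pin transfer of compound or DMSO into medium (DMEM, 10% FBS) without cells.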

[3] = qHTS assay to test for compound auto fluorescence at 535 nm (green) in HEK293 cell free culture (AID 720682)
Procedure, shortened: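 DMEM + 10% FBS, cell-free; cpd or DMSO pinned in; Ex485/Em535 read; output as fluorescein-equivalent signal.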

[4] = qHTS assay to test for compound auto fluorescence at 590 nm (red) in HEK293 cell free culture (AID 720683)
Procedure, shortened: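 Red-channel autofluorescence of compounds in culture medium (DMEM, 10% FBS), no cells, measured at 540/590 nm. Rose Bengal sodium is the reference fluorophore for equivalence.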

[5] = qHTS assay to test for compound auto fluorescence at 460 nm (blue) in HepG2 cells (AID 720687)
Procedure, shortened: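 Blue-channel autofluorescence (Ex/Em 405/460 nm, triamterene-equivalent) was measured after 1 hr compound exposure at 37 C, 5% CO2. Cells were HepG2, plated overnight at 37 C in MEM plus 10% FBS.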

[6] = biological target: Glucocorticoid receptor (Homo sapiens) (UniProt P04150); test: qHTS assay to identify small molecule antagonists of the glucocorticoid receptor (GR) signaling pathway (AID 720692; active = well fitted inhibition curve with a large enough effect in the signal ratio in the repeat runs, not every such curve was filed as active; the % refers to the signal ratio)
Procedure, shortened: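 Fluorescence from cleaved LiveBLAzer B/G FRET substrate reports GRE-driven beta-lactamase in HeLa cells; compounds are tested against 5 nM dexamethasone (final) over 18 h at 37 C, substrate incubation 2 h at room temperature.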

[7] = qHTS assay to identify small molecule antagonists of the glucocorticoid receptor (GR) signaling pathway - cell viability counter screen (AID 720693); note: nearly all actives have a fitted effect of over 55% in size
[8] = qHTS assay for identifying genotoxic compounds that show differential cytotoxicity against isogenic chicken DT40 cell lines with known DNA damage response pathways - wild type cell line (AID 743012); note: nearly all actives have a fitted effect of over 60% in size; note: potency is the fitted concentration of half-maximal effect
Procedure, shortened: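 Quantitative HTS on parental DT40 cells: 40 h compound treatment at 37 C/5% CO2, with viability then determined by CellTiter-Glo luminescence. Values serve as the DNA repair-proficient reference for differential cytotoxicity.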

[9] = qHTS assay for identifying genotoxic compounds that show differential cytotoxicity against isogenic chicken DT40 cell lines with known DNA damage response pathways - Rev3 mutant cell line (AID 743014); note: nearly all actives have a fitted effect of over 55% in size; note: potency is the fitted concentration of half-maximal effect
[10] = qHTS assay for identifying genotoxic compounds that show differential cytotoxicity against isogenic chicken DT40 cell lines with known DNA damage response pathways - Rad54/Ku70 mutant cell line (AID 743015); note: nearly all actives have a fitted effect of over 60% in size; note: potency is the fitted concentration of half-maximal effect
[11] = qHTS assay to identify small molecule antagonists of the androgen receptor (AR) signaling pathway - cell viability counter screen (AID 743033; note: nearly all actives have a fitted effect of over 45% in size; note: potency is the fitted concentration of half-maximal effect)
[12] = qHTS assay to identify small molecule antagonists of the androgen receptor (AR) signaling pathway using the MDA cell line - cell viability counter screen (AID 743041; note: nearly all actives have a fitted effect of over 45% in size; note: potency is the fitted concentration of half-maximal effect)
Procedure, shortened: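 R1881-driven MDA-kb2 AR-luc cells, 3,000/well, were dosed with library compounds for 16 h; cell health came from CellTiter-Fluor fluorescence in the reporter wells.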

[13] = qHTS assay to test for compound auto fluorescence at 460 nm (blue) in HepG2 cell free culture (AID 720685)
Procedure, shortened: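 Compound (23 nL) or DMSO pinned into cell-free MEM with 10% FBS; blue fluorescence read at 405/460 nm excitation/emission, expressed as auto-fluorescence equivalency to triamterene.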

[14] = qHTS assay to test for compound auto fluorescence at 535 nm (green) in HepG2 cell free culture (AID 720686)
[15] = biological target: Androgen receptor (Homo sapiens) (UniProt P10275); test: qHTS assay to identify small molecule antagonists of the androgen receptor (AR) signaling pathway (AID 743035; active = well fitted inhibition curve with a large enough effect in the signal ratio in the repeat runs, not every such curve was filed as active; the % refers to the signal ratio)
Procedure, shortened: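 Cell line: GeneBLAzer AR-UAS-bla GripTite (HEK293). Stimulus: R1881 added after compound. Exposure: 16 h, 37C, 5% CO2. Readout: LiveBLAzer B/G FRET fluorescence after 2 h at room temperature.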

[16] = biological target: Androgen receptor (Homo sapiens) (UniProt P10275); test: qHTS assay to identify small molecule agonists of the androgen receptor (AR) signaling pathway (AID 743036; active = well fitted activation curve with a large enough effect in the signal ratio in the repeat runs, with a control signal flat, not every such curve was filed as active; the % refers to the signal ratio)
Procedure, shortened: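 Screening used 2,000 AR-bla HEK293 cells per well, treated 16 h at 37C with test compounds in DMSO alongside positive and DMSO-only controls; beta-lactamase activity was then read by LiveBLAzer B/G FRET fluorescence after 2 h at room temperature.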

[17] = biological target: Androgen receptor (Homo sapiens) (UniProt P10275); test: qHTS assay to identify small molecule agonists of the androgen receptor (AR) signaling pathway using the MDA cell line (AID 743040; note: nearly all actives have a fitted effect of over 20% in size); settings: MDA-kb2 AR-luc cells, MMTV luciferase, 16 h, stronger effect = higher value
Procedure, shortened: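 After a 5 h incubation at 37C and 0% CO2, MDA-kb2 reporter cells were dosed with compounds in DMSO and kept 16 h under the same conditions. Luciferase activity was then read as luminescence with ONE-Glo.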

[18] = biological target: Androgen receptor (Homo sapiens) (UniProt P10275); test: qHTS assay to identify small molecule antagonists of the androgen receptor (AR) signaling pathway using the MDA cell line (AID 743042; note: nearly all actives have a fitted effect of over 55% in size)
Procedure, shortened: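 Antagonist mode: compounds plus R1881 agonist added to MDA-kb2 AR-luc cells, incubated 16 h at 37C. Luciferase reporter luminescence quantified, with multiplexed CellTiter-Fluor readout for cell viability.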

[19] = biological target: Glucocorticoid receptor (Homo sapiens) (UniProt P04150); test: qHTS assay to identify small molecule agonists of the glucocorticoid receptor (GR) signaling pathway (AID 720691; active = well fitted activation curve with a large enough effect in the signal ratio in the repeat runs, not every such curve was filed as active; the % refers to the signal ratio)
Procedure, shortened: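 Beta-lactamase reporter activity, read as fluorescence intensity, was measured in GR-bla HeLa cells exposed to compounds for 18 h at 37 C and then loaded with LiveBLAzer B/G FRET substrate for 2 h at room temperature.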

Sequence of Androgen receptor (Homo sapiens) (P10275 whole entry, looked up): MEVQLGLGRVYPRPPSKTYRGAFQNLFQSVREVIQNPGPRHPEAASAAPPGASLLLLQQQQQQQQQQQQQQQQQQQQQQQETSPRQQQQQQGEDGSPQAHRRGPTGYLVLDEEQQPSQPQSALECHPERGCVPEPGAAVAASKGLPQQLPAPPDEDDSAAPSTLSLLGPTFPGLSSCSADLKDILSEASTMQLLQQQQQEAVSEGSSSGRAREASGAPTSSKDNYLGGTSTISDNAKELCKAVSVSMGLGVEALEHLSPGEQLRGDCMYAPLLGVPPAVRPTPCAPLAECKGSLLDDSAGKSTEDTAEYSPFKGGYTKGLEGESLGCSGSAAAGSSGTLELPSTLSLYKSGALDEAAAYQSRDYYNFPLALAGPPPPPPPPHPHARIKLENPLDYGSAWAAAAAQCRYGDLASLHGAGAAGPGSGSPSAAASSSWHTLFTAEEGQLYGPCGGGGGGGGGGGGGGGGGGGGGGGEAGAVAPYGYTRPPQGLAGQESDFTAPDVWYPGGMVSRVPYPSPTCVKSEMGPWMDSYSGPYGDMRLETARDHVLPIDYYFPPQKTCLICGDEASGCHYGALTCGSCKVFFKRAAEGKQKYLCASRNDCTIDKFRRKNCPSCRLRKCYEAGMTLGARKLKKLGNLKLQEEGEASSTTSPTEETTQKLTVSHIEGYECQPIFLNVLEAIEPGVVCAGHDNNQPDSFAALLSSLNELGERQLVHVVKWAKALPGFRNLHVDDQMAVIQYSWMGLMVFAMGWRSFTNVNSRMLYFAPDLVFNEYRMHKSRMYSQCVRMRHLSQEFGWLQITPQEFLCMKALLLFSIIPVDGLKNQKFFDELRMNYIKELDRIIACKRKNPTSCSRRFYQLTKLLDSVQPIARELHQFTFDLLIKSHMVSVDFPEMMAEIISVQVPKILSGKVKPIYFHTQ
Sequence of Glucocorticoid receptor (Homo sapiens) (P04150 whole entry, looked up): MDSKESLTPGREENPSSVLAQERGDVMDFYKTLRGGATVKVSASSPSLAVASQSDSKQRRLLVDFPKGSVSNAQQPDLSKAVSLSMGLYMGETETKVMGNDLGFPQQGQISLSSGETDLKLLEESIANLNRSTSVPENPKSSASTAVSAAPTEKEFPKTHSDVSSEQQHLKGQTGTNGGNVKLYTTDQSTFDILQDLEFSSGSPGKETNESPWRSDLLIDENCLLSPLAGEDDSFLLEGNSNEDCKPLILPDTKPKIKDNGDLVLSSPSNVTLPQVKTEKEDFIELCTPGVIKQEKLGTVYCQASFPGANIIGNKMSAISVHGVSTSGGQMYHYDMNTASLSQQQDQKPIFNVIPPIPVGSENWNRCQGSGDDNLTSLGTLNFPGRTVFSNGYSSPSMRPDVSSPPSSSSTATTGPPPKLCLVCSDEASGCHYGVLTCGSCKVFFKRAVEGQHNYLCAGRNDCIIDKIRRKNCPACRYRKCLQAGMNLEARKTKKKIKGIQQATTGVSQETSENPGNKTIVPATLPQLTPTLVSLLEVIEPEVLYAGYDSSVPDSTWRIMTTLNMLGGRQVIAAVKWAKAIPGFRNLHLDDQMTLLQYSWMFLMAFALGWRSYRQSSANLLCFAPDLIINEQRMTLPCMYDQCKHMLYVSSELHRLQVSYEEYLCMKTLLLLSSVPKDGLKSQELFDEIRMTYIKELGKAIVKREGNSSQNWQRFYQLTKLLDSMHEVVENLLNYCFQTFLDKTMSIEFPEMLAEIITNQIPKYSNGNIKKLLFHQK

SMILES	outcome [1]	Potency [2]	outcome [3]	outcome [4]	Potency [5]	Potency [6]	Potency [7]	Potency [8]	Potency [9]	Potency [10]	Potency [11]	Potency [12]	Potency [13]	outcome [14]	Potency [15]	Potency [16]	activity change ([17]; at 70.3 µM (top of the series))	activity change ([17]; at 95 µM (top of the series))	Potency [18]	outcome [19]
CC1=CC(=O)CC(C)(C)C1	inactive	inactive	inactive	inactive	inactive	inactive	inactive	inactive	inactive	inactive	inactive	inactive	–	–	–	–	–	–	–	–
CCCCCCCCO	inactive	inactive	inactive	inactive	inactive	inactive	inactive	inactive	inactive	inactive	inactive	inactive	–	–	–	–	–	–	–	–
CCN(CC)CCNC(=O)c1ccc(N)cc1	inactive	inactive	inactive	inactive	inactive	–	inactive	inactive	inactive	inactive	inactive	inactive	inactive	–	–	–	–	–	–	–
CCc1cccc(CC)c1N	inactive	inactive	inactive	inactive	inactive	inactive	inactive	inactive	inactive	inactive	inactive	inactive	inactive	inactive	inactive	inactive	0.738% (inactive)	0.21% (inactive)	inactive	–
CCCCCCCC(=O)O	inactive	inactive	inactive	inactive	inactive	inactive	inactive	inactive	inactive	inactive	inactive	inactive	inactive	inactive	–	–	–	–	–	–
CCc1cccc(O)c1	inactive	inactive	inactive	inactive	inactive	–	inactive	inactive	inactive	inactive	inactive	inactive	–	inactive	–	–	–	–	–	–
Cc1ccc(Cl)cc1	inactive	inactive	inactive	inactive	inactive	inactive	inactive	inactive	inactive	inactive	inactive	inactive	–	inactive	–	–	–	–	–	–
C=CC(=O)NCOCCCC	inactive	inactive	inactive	inactive	inactive	inactive	inactive	inactive	inactive	inactive	inactive	inactive	inactive	inactive	–	–	–	–	–	inactive
c1cnc2c(c1)ccc1cccnc12	inactive	inactive	inactive	inactive	inactive	–	inactive	3.09 µM (active) and 1.54 µM (active) and 3.86 µM (active)	1.38 µM (active) and 1.22 µM (active) and 2.43 µM (active)	1.38 µM (active) and 686 nM (active) and 1.54 µM (active)	4.9 µM (active)	49 µM (active) and 30.6 µM (active)	inactive	inactive	–	–	–	–	–	–
COc1ccccc1[N+](=O)[O-]	inactive	inactive	inactive	inactive	inactive	–	inactive	inactive	inactive	inactive	inactive	inactive	–	inactive	–	–	–	–	–	–
C=C1C[C@]23C[C@@]1(O)CC[C@H]2[C@@]12C=C[C@H](O)[C@@](C)(C(=O)O1)[C@H]2[C@@H]3C(=O)O	inactive	inactive	inactive	inactive	inactive	inactive	inactive	inactive	inactive	inactive	inactive	inactive	–	inactive	–	–	–	–	–	inactive
NC1CCCCC1N (stereo unspecified)	inactive	inactive	inactive	inactive	inactive	inactive	inactive	inactive	inactive	inactive	inactive	inactive	–	–	–	–	–	–	–	inactive
O=Cc1ccc(CO)o1	inactive	inactive	inactive	inactive	inactive	inactive	inactive	inactive	inactive	inactive	inactive	inactive	inactive	inactive	–	–	–	–	–	inactive
Cc1ncc(CO)c(CO)c1O	inactive	inactive	inactive	inactive	inactive	–	inactive	inactive	inactive	inactive	inactive	inactive	inactive	–	–	–	–	–	–	–
Brc1ccc(Oc2ccc(Br)cc2)cc1	inactive	inactive	inactive	inactive	inactive	inactive	inactive	inactive	inactive	inactive	inactive	inactive	inactive	inactive	–	–	–	–	–	inactive
OCC(CO)(CO)CO	inactive	inactive	inactive	inactive	inactive	–	inactive	inactive	inactive	inactive	inactive	inactive	inactive	–	–	–	–	–	–	–
CC(O)CNCC(C)O (stereo unspecified)	inactive	inactive	inactive	inactive	inactive	–	inactive	inactive	inactive	inactive	inactive	inactive	inactive	–	–	–	–	–	–	–
CCCCCNCCCCC	inactive	inactive	inactive	inactive	inactive	–	inactive	inactive	inactive	inactive	inactive	inactive	–	inactive	–	–	–	–	–	–
CN1Cc2c(N)cccc2C(c2ccccc2)C1 (stereo unspecified)	inactive	inactive	inactive	inactive	inactive	inactive	inactive	inactive	inactive and 61.1 µM (active)	inactive and 54.5 µM (active)	inactive	inactive	–	–	–	–	–	–	–	–
